According to the supplement of paper PMC6555819:

What was measured:
Experiment in all cases: PBM binding z-score (relative to random genomic background probes); higher = stronger binding; sequences stand for … in GC…GCGATTGACAGCGTAGAATGAAGG
[1] = test system: FXR:RXRa (NR concentration 270 nM, RXRa partner concentration 90 nM)
How it was run: (§1)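 Probes were double-stranded and carried 34-nt variable regions with direct-repeat seeds, single-nucleotide variants, half-site ablations and random human genomic background sequences, printed on custom Agilent 4×180K protein-binding microarrays. Arrays were incubated 1 h with ligand-free nuclear receptor dimers in PBS pH 7.4, 2% milk, 0.02% Triton X-100, 1 mM DTT, 0.2 mg/mL BSA and 0.4 mg/ml salmon testes DNA. Antibodies against each partner (one per run) detected binding, and scanned fluorescence was regression-normalized. Binding z-scores use the random background probes as reference.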

[2] = test system: LXRa:RXRa (NR concentration 270 nM, RXRa partner concentration 90 nM)
How it was run: as §1

[3] = test system: LXRa homodimer (NR concentration 270 nM)
How it was run: as §1

[4] = test system: LXRb:RXRa (NR concentration 270 nM, RXRa partner concentration 90 nM)
How it was run: as §1

[5] = test system: LXRb homodimer (NR concentration 270 nM)
How it was run: as §1

[6] = test system: PPARa:RXRa (NR concentration 270 nM, RXRa partner concentration 90 nM)
How it was run: as §1

[7] = test system: PPARg:RXRa (NR concentration 180 nM, RXRa partner concentration 90 nM)
How it was run: as §1

[8] = test system: PPARg:RXRa 270nM:90nM, anti-RXR (NR concentration 270 nM, RXRa partner concentration 90 nM)
How it was run: as §1

[9] = test system: PPARg:RXRa 30nM:10nM, anti-RXR (NR concentration 30 nM, RXRa partner concentration 10 nM)
How it was run: as §1

[10] = test system: PPARg:RXRa 90nM:30nM, anti-RXR (NR concentration 90 nM, RXRa partner concentration 30 nM)
How it was run: as §1

[11] = test system: PPARg:RXRa DBDmut IVT, anti-RXR (DBD mutation: RXRa K156A/R161A, NR concentration 270 nM, RXRa partner concentration 90 nM)
How it was run: as §1

[12] = test system: PPARg:RXRa IVT, anti-PPARg (NR concentration 270 nM, RXRa partner concentration 90 nM)
How it was run: as §1

[13] = test system: PPARg DBDmut:RXRa IVT, anti-PPARg (DBD mutation: PPARg1 K132A/R137A, NR concentration 270 nM, RXRa partner concentration 90 nM)
How it was run: as §1

[14] = test system: PPARg DBDmut IVT, anti-PPARg (DBD mutation: PPARg1 K132A/R137A, NR concentration 270 nM)
How it was run: as §1

[15] = test system: PPARg homodimer (NR concentration 180 nM)
How it was run: as §1

[16] = test system: PXR:RXRa (NR concentration 270 nM, RXRa partner concentration 90 nM)
How it was run: as §1

[17] = test system: PXR homodimer (NR concentration 270 nM)
How it was run: as §1

[18] = test system: RARa:RXR (NR concentration 270 nM, RXRa partner concentration 90 nM)
How it was run: as §1

[19] = test system: RARa homodimer (NR concentration 270 nM)
How it was run: as §1

[20] = test system: RARb:RXRa (NR concentration 270 nM, RXRa partner concentration 90 nM)
How it was run: as §1

Sequence | PBM binding z-score [1] | PBM binding z-score [2] | PBM binding z-score [3] | PBM binding z-score [4] | PBM binding z-score [5] | PBM binding z-score [6] | PBM binding z-score [7] | PBM binding z-score [8] | PBM binding z-score [9] | PBM binding z-score [10] | PBM binding z-score [11] | PBM binding z-score [12] | PBM binding z-score [13] | PBM binding z-score [14] | PBM binding z-score [15] | PBM binding z-score [16] | PBM binding z-score [17] | PBM binding z-score [18] | PBM binding z-score [19] | PBM binding z-score [20]
TCTAGCAGGCCAGTGGGTCACTCAAGAGGTACGG | 0.165 | 0.09 | -0.387 | 0.111 | -1.21 | 1.83 | 1.59 | 2.19 | 1.78 | 2.09 | 2.62 | 3.66 | -0.249 | -0.535 | -0.0883 | 0.324 | -0.497 | 1.16 | -0.945 | 1.48
CCTACTGGGCCAAGGTCATTGGTCAGTCAAAGCA | 3.51 | 2.93 | 1.17 | 2.84 | -0.423 | 4.01 | 4.31 | 4.6 | 1.68 | 3.55 | 3.94 | 4.88 | -0.325 | -0.629 | 1.86 | 3.62 | 1.12 | 3.85 | 0.172 | 3.56
CCGACTGGAGCAAAGGTTACCATACTCAGTACGA | 0.849 | 1.39 | 0.0439 | 1.71 | -0.613 | 4.5 | 8.49 | 8.31 | 8.2 | 8.54 | 2.35 | 3.51 | -0.17 | 0.137 | 0.916 | 1.77 | 0.124 | 2.73 | -0.322 | 1.74
CGAACGAGGGCATGAGTTGATACCAAATGCCGAT | 0.819 | 0.53 | -0.18 | 0.374 | -0.612 | 1.57 | 1.61 | 1.67 | 0.555 | 0.997 | 2.76 | 2.32 | -0.303 | -0.419 | 0.59 | 0.723 | 0.347 | 0.695 | -0.402 | 2.03
ACTATTAGTTGACTTAGGGTAACCGATACGACGC | 0.985 | 1.09 | 1.21 | 0.679 | 0.748 | 0.468 | 0.907 | 0.758 | 0.442 | 0.705 | 0.838 | 0.626 | 1.67 | 1.36 | 0.663 | 0.483 | 0.517 | 0.73 | 0.861 | 0.582
TAGTCTAGGTCATTCAGGGGCCAGTATAGAAAGC | 4.17 | 4.28 | 2.05 | 3.15 | 3.06 | 4.05 | 4.7 | 4.38 | 2.33 | 3.77 | 5.32 | 5.97 | 1.69 | 1.74 | 2.29 | 2.53 | 0.48 | 3.32 | 0.639 | 3.73
CCGACTGGGGCATAAGGTTACCTTAAGCCAGCCC | 0.144 | 2.16 | -0.305 | 0.631 | -1.36 | 1.9 | 2.04 | 3.18 | 0.872 | 2.64 | 2.68 | 3.27 | -0.344 | -1.61 | 0.545 | 0.197 | -0.44 | 1.22 | -0.764 | 1.49
CAAACTAGGTCAAGCGGTCAAAGTCCGCTTCCCG | 5.13 | 4.54 | 4.1 | 2.97 | 0.774 | 5.57 | 8.35 | 7.55 | 5.13 | 7.38 | 8.54 | 8.61 | 4.37 | 1.14 | 3.03 | 2.21 | 0.102 | 3.33 | 0.747 | 4.62
CGTCAAAGTTCAACTAAGCTAACGTAAAGCACGC | 6.6 | 6.23 | 4.14 | 4.26 | 2.57 | 5.08 | 4.95 | 5.46 | 1.83 | 4.48 | 0.667 | 1.69 | 1.11 | 1.29 | 3.28 | 4.69 | 4.44 | 3.82 | 2.34 | 5.31
ACAGACAGGTGCGTGAAGGTAACTCAGCTGGACG | -0.446 | -0.525 | -0.81 | -0.869 | -0.883 | -0.268 | 0.476 | -0.586 | -0.564 | -0.492 | -0.935 | -0.58 | 0.0563 | -0.077 | -0.238 | -0.583 | -0.495 | -0.585 | -0.862 | -0.307
CCTACTGCGCCATCAGGTCATTGATATCAACGTT | 1.39 | 1.32 | 1.7 | 2.2 | 1.17 | 1.73 | 0.376 | 0.994 | 0.212 | 0.573 | 0.542 | 1.25 | -0.701 | 0.364 | 1.76 | 1.98 | 0.943 | 2.03 | 0.602 | 1.76
ATATGTAGGCTACATCCGGGTCATTCAGGCTATG | 0.976 | 1.54 | 0.0787 | 1.85 | 0.425 | 3.62 | 3.08 | 2.77 | 1.13 | 1.85 | 5.71 | 5.66 | 1.96 | 1.11 | 0.66 | 2.34 | 1.04 | 2.51 | 0.115 | 1.27
TTACCAAGGTGAAAGGTCGTTAATGCACGCCTTG | 3.24 | 2.77 | 0.376 | 2.71 | -0.461 | 5.24 | 8.59 | 7.35 | 6.74 | 7.85 | 2.25 | 4.95 | -0.238 | 0.567 | 1.27 | 3.35 | 0.236 | 4.98 | 0.00553 | 2.78
TTACCAAGGTGAATGGTCGTTGATGCACGCCTTG | 0.766 | 0.485 | -0.417 | 0.403 | -0.853 | 1.35 | 1.32 | 2.39 | 1.14 | 2.06 | 2.03 | 2.67 | 0.334 | 0.253 | 0.0353 | 0.0282 | -0.612 | 0.364 | 0.953 | 1.46
